Experimental data reported in PubChem BioAssay (NCATS).
Inconclusive results are not listed. The source made the active and inactive calls. Unless noted, the call rests on the fitted dose curve.

What was measured:
[1] = Primary qHTS for inhibitors of SARS-S pseudo-typed particle cell entry (AID 1479145); further: nearly all actives have a fitted effect of over 45% in size; on activity change, negative = inhibition: series mostly up to about 57 µM; on the % scale 0 is the no-effect control and ±100 the full control effect
[2] = Primary qHTS for Huh7 cytotoxicity: counterscreen for inhibitors of MERS-S pseudotyped particle cell entry (AID 1479147); on activity change, negative = cytotoxicity: on the % scale 0 is the no-effect control and ±100 the full control effect
[3] = Primary qHTS for inhibitors of MERS-S pseudo-typed particle cell entry (AID 1479149); further: nearly all actives have a fitted effect of over 60% in size
[4] = Primary qHTS for Vero E6 cytotoxicity: counterscreen for inhibitors of SARS-S pseudo-typed particle cell entry (AID 1479150); on activity change, negative = cytotoxicity: on the % scale 0 is the no-effect control and ±100 the full control effect
[5] = Primary qHTS for inhibitors of La Crosse Virus (LACV) - induced cell death in SH-SY5Y cells (AID 1508616; active means well fitted curve in the direction sought with a large enough effect; an effect the other way counts as inactive or inconclusive;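 further: top concentration of the series differs between compounds; 0% = infected DMSO wells and 100% = uninfected DMSO wells; higher means more rescue of cells from virus-induced death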)
Method in brief: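 SH-SY5Y cells (6000/well) plated 24 h, then given compounds by pin transfer and LACV at 0.01 MOI for 6 days at 37C. Viability measured by ATPLite luminescence, normalized to infected DMSO and uninfected DMSO.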

[6] = molecular target: Calcium and integrin-binding protein 1 (Homo sapiens) (UniProt Q99828); experiment: Validation qHTS for Identification of Calcium Integrin Binding protein 1 (CIB1) Competitor (AID 1508618; active means well fitted curve in the direction sought with a large enough effect; an effect the other way counts as inactive or inconclusive; further: on the % scale 0 is the no-effect control and ±100 the full control effect)
Method in brief: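 CIB1-GST (1 uM final) incubated 15 min at room temperature with compounds (up to 114 uM), then FITC-labelled alphaIIb peptide (100 nM) added. FP read (Ex 480/Em 540) after 15 min, pH 7.4 buffer containing 5 mM CaCl2.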

Chain of Calcium and integrin-binding protein 1 (Homo sapiens) (Q99828 whole entry, looked up): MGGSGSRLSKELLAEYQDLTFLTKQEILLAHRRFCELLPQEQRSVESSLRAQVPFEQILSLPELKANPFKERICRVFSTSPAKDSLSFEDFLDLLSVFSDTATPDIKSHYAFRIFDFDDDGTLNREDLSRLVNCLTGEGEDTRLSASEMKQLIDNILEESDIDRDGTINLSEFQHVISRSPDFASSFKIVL

N#Cc1ccc(C(c2ccc(C#N)cc2)n2cncn2)cc1
inactive: Potency [1] | Potency [2] | Potency [3] | Potency [4]

Nc1ccc(C(=O)O)cc1
inactive: Potency [1] | Potency [2] | Potency [3] | Potency [4]

CC(=O)NS(=O)(=O)c1ccc(N)cc1
inactive: Potency [1] | Potency [2] | Potency [3] | Potency [4]

CC(=O)Nc1ccccc1
inactive: Potency [1] | Potency [2] | Potency [3] | Potency [4]

CN(CC1(C)CCCO1)S(=O)(=O)c1ccc(Cl)c(S(N)(=O)=O)c1 (configuration not stated)
inactive: Potency [1] | Potency [2] | Potency [3] | Potency [4]

CC(=O)N(CC(O)CO)c1c(I)c(C(=O)NCCO)c(I)c(C(=O)NCC(O)CO)c1I (configuration not stated)
inactive: Potency [1] | Potency [2] | Potency [3] | Potency [4]

COc1cc(C(=O)NC2CCCNC2)cc(OC)c1OC (configuration not stated)
inactive: Potency [1] | Potency [2] | Potency [3] | Potency [4]

Cc1cc(C)nc(NS(=O)(=O)c2ccc(N)cc2)n1
inactive: Potency [1] | Potency [2] | Potency [3] | Potency [4]

O=C(O)CSCC(=O)NC1CCSC1=O (configuration not stated)
inactive: Potency [1] | Potency [2] | Potency [3] | Potency [4]

Nc1ccc(S(=O)(=O)Nc2ccnn2-c2ccccc2)cc1
inactive: Potency [1] | Potency [2] | Potency [3] | Potency [4]

Cc1ccccc1OCC(O)CO (configuration not stated)
inactive: Potency [1] | Potency [2] | Potency [3] | Potency [4]

Nc1nc2[nH]cc(CCc3ccc(C(=O)N[C@@H](CCC(=O)O)C(=O)O)cc3)c2c(=O)[nH]1
inactive: Potency [1] | Potency [2] | Potency [3] | Potency [4]

COc1nccnc1NS(=O)(=O)c1ccc(N)cc1
inactive: Potency [1] | Potency [2] | Potency [3] | Potency [4]

NCCNCCNCCNCCN
inactive: outcome [1] inactive [at 11.4 µM] | outcome [2] inactive [at 11.4 µM] | outcome [3] inactive [at 11.4 µM] | activity change, negative = cytotoxicity [4] 1.23% [at 11.4 µM]

CC(=O)OCC(COC(C)=O)OC(C)=O
inactive: Potency [1] | Potency [2] | Potency [3] | Potency [4]

CC(C)NCC(O)c1ccc(NS(C)(=O)=O)cc1 (configuration not stated)
inactive: Potency [1] | Potency [2] | Potency [3] | Potency [4]

O=C1c2ccccc2C(=O)c2c1ccc(O)c2O
inactive: Potency [1] | Potency [2] | Potency [3] | Potency [4]

Cc1cc(C)c(NC(=O)CN(CC(=O)O)CC(=O)O)c(C)c1Br
inactive: Potency [1] | Potency [2] | Potency [3] | Potency [4]

Cc1cc(NS(=O)(=O)c2ccc(N)cc2)nc(C)n1
inactive: Potency [1] | Potency [2] | Potency [3] | Potency [4]

O=S(=O)(O)c1ccc2nc(-c3ccccc3)[nH]c2c1
inactive: Potency [1] | Potency [2] | Potency [3] | Potency [4]

CC[N+](CC)(CCNC(=O)C(=O)NCC[N+](CC)(CC)Cc1ccccc1Cl)Cc1ccccc1Cl
inactive: Potency [1] | Potency [2] | Potency [3] | Potency [4]

CC1(C)O[C@@H]2C[C@H]3[C@@H]4CCC5=CC(=O)C=C[C@]5(C)[C@@]4(F)[C@@H](O)C[C@]3(C)[C@]2(C(=O)CO)O1
inactive: Potency [1] | Potency [2] | Potency [3] | Potency [4]

C[C@@H]1C[C@H]2[C@@H]3C[C@H](F)C4=CC(=O)C=C[C@]4(C)[C@@]3(F)[C@@H](O)C[C@]2(C)[C@@]1(O)C(=O)CO
inactive: Potency [1] | Potency [2] | Potency [3] | Potency [4]

CCN(Cc1ccncc1)C(=O)C(CO)c1ccccc1 (configuration not stated)
inactive: Potency [1] | Potency [2] | Potency [3] | Potency [4]

CCO/C([O-])=N/c1c[n+](N2CCOCC2)no1
inactive: Potency [1] | Potency [2] | Potency [3] | Potency [4]

NC(=O)c1ccccc1O
inactive: Potency [1] | Potency [2] | Potency [3] | Potency [4]

CC(C)(C)NCC(O)c1cc(Cl)c(N)c(C(F)(F)F)c1 (configuration not stated)
inactive: Potency [1] | Potency [2] | Potency [3] | Potency [4]

Cc1cc(O)c2c(O)c3c(O)cccc3cc2c1
inactive: Potency [1] | Potency [2] | Potency [3] | Potency [4]

O=C1c2ccccc2C(=O)c2ccccc21
inactive: Potency [1] | Potency [2] | Potency [3] | Potency [4] | outcome [5]

CN1C[C@@H]2C[C@H]1CN2c1cc2c(cc1F)c(=O)c(C(=O)O)cn2C1CC1
inactive: Potency [1] | Potency [2] | Potency [4]

NC(=O)c1cc([N+](=O)[O-])cc([N+](=O)[O-])c1
inactive: Potency [1] | Potency [2] | Potency [3] | Potency [4] | outcome [5]

CCCCCN(C)CCC(O)(P(=O)(O)O)P(=O)(O)O
inactive: activity change, negative = inhibition [1] -12.9% [at 11.4 µM] | activity change, negative = cytotoxicity [2] 3.48% [at 11.4 µM] | activity change, negative = inhibition [3] -24.6% [at 11.4 µM] | activity change, negative = cytotoxicity [4] 1.39% [at 11.4 µM] | outcome [6]

O=[N+]([O-])O[C@H]1CO[C@H]2[C@@H]1OC[C@H]2O[N+](=O)[O-]
inactive: Potency [1] | Potency [2] | Potency [3] | Potency [4] | outcome [5]

CCCCCCCCCCCCCCCCCC(=O)O
inactive: Potency [1] | Potency [2] | Potency [3] | Potency [4]

Nc1ccc([As](=O)(O)O)cc1
inactive: Potency [1] | Potency [2] | Potency [3] | Potency [4] | outcome [5]

Cc1cc2c(cc1S(N)(=O)=O)S(=O)(=O)CCC2
inactive: Potency [1] | Potency [2] | Potency [4]

C=CCC1(C(C)CC)C(=O)NC(=O)NC1=O (configuration not stated)
inactive: Potency [1] | Potency [2] | Potency [3] | Potency [4] | outcome [5]
